Measurements published in PubChem BioAssay AID1159580 (chemical genetic matrix, 2015).
Hit rate of the full screen: of about 5,500 compounds, about 2,000 (36%) were called active. About 18% were inconclusive and are not listed. Rule as the data show it: active = normalized growth mostly below about 0.91 (no sharp cut-off); inconclusive = no clear call, values can overlap the other calls; inactive = mostly above about 0.92. The list shows a part of the results.

Assay: chemical genetic growth profiling, strain panel (AID 1159580);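 also: tested at 20 µM; growth read once vehicle control cultures reached saturation at 30 °C; 1 = growth at the plate median or of vehicle wells; lower values mean less growth of the strain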
Details: growth OD

Measured: normalized growth

C[N+]12CCC(CC1)C(OC(=O)C(O)(c1ccccc1)c1ccccc1)C2 (configuration not stated)
inactive: S. cerevisiae deletion strains, locus YJR075W, strain HOC1, stronger effect = lower value 0.982 | S. cerevisiae deletion strains, locus YKL009W, strain mrt4, stronger effect = lower value 0.998 | S. cerevisiae deletion strains, locus YKL068W, stronger effect = lower value 0.985 | S. cerevisiae deletion strains, locus YKL085W, strain MDH1 (second series), stronger effect = lower value 0.994 | S. cerevisiae deletion strains, locus YKL085W, strain MDH1, stronger effect = lower value 0.994 | S. cerevisiae deletion strains, locus YKL160W, strain elf1, stronger effect = lower value 0.962 | S. cerevisiae deletion strains, locus YKL190W, strain CNB1, stronger effect = lower value 1 | S. cerevisiae deletion strains, locus YKR001C, strain vps1, stronger effect = lower value 0.958 | S. cerevisiae deletion strains, locus YKR026C, strain gcn3, stronger effect = lower value 0.984 | S. cerevisiae deletion strains, locus YKR091W, strain srl3, stronger effect = lower value 0.972 | S. cerevisiae deletion strains, locus YLL001W, strain dnm1, stronger effect = lower value 0.922 | S. cerevisiae deletion strains, locus YLL026W, stronger effect = lower value 0.975 | S. cerevisiae deletion strains, locus YLL041C, strain sdh2, stronger effect = lower value 1 | S. cerevisiae deletion strains, locus YLR027C, strain aat2, stronger effect = lower value 0.977 | S. cerevisiae deletion strains, locus YLR039C, strain RIC1, stronger effect = lower value 1.02 | S. cerevisiae deletion strains, locus YLR058C, strain SHM2, stronger effect = lower value 0.985 | S. cerevisiae deletion strains, locus YLR102C, strain apc9, stronger effect = lower value 0.987 | S. cerevisiae deletion strains, locus YLR113W, strain HOG1, stronger effect = lower value 0.975 | S. cerevisiae deletion strains, locus YLR221C, strain rsa3, stronger effect = lower value 0.929 | S. cerevisiae deletion strains, locus YLR258W, strain gsy2, stronger effect = lower value 0.979 | S. cerevisiae deletion strains, locus YLR262C, strain YPT6 (second series), stronger effect = lower value 0.955 | S. cerevisiae deletion strains, locus YLR262C, strain YPT6, stronger effect = lower value 1 | S. cerevisiae deletion strains, locus YLR268W, strain sec22, stronger effect = lower value 0.906 | S. cerevisiae deletion strains, locus YLR320W, strain mms22, stronger effect = lower value 0.952 | S. cerevisiae deletion strains, locus YLR330W, strain CHS5, stronger effect = lower value 0.995 | S. cerevisiae deletion strains, locus YLR342W, strain FKS1 (second series), stronger effect = lower value 1.01 | S. cerevisiae deletion strains, locus YLR342W, strain FKS1, stronger effect = lower value 0.989 | S. cerevisiae deletion strains, locus YLR357W, strain rsc2, stronger effect = lower value 0.983 | S. cerevisiae deletion strains, locus YLR370C, strain arc18, stronger effect = lower value 0.966 | S. cerevisiae deletion strains, locus YLR371W, strain rom2, stronger effect = lower value 0.977 | S. cerevisiae deletion strains, locus YLR384C, strain iki3, stronger effect = lower value 0.985 | S. cerevisiae deletion strains, locus YLR418C, strain cdc73, stronger effect = lower value 0.955 | S. cerevisiae deletion strains, locus YML016C, strain PPZ1, stronger effect = lower value 0.989 | S. cerevisiae deletion strains, locus YML032C, strain rad52, stronger effect = lower value 0.96 | S. cerevisiae deletion strains, locus YML120C, strain ndi1, stronger effect = lower value 0.939 | S. cerevisiae deletion strains, locus YML124C, strain tub3, stronger effect = lower value 0.985 | S. cerevisiae deletion strains, locus YMR058W, strain fet3, stronger effect = lower value 0.981 | S. cerevisiae deletion strains, locus YMR078C, strain ctf18, stronger effect = lower value 0.977 | S. cerevisiae deletion strains, locus YMR125W, strain sto1, stronger effect = lower value 0.924 | S. cerevisiae deletion strains, locus YMR129W, stronger effect = lower value 1.01 | S. cerevisiae deletion strains, locus YMR205C, strain PFK2, stronger effect = lower value 0.948 | S. cerevisiae deletion strains, locus YMR223W, strain ubp8, stronger effect = lower value 1.01 | S. cerevisiae deletion strains, locus YMR231W, strain pep5, stronger effect = lower value 1 | S. cerevisiae deletion strains, locus YMR263W, strain SAP30, stronger effect = lower value 0.985 | S. cerevisiae deletion strains, locus YMR307W, strain GAS1, stronger effect = lower value 1 | S. cerevisiae deletion strains, locus YNL067W, strain RPL9B, stronger effect = lower value 0.978 | S. cerevisiae deletion strains, locus YNL071W, strain lat1, stronger effect = lower value 1 | S. cerevisiae deletion strains, locus YNL128W, strain TEP1, stronger effect = lower value 0.998 | S. cerevisiae deletion strains, locus YNL153C, strain GIM3, stronger effect = lower value 0.98 | S. cerevisiae deletion strains, locus YNL183C, strain NPR1, stronger effect = lower value 0.932 | S. cerevisiae deletion strains, locus YNL209W, strain ssb2, stronger effect = lower value 0.978 | S. cerevisiae deletion strains, locus YNL233W, strain BNI4, stronger effect = lower value 0.978 | S. cerevisiae deletion strains, locus YNL248C, strain rpa49, stronger effect = lower value 0.984 | S. cerevisiae deletion strains, locus YNL250W, strain rad50, stronger effect = lower value 0.985 | S. cerevisiae deletion strains, locus YNL271C, strain bni1, stronger effect = lower value 0.974 | S. cerevisiae deletion strains, locus YNL298W, strain CLA4, stronger effect = lower value 0.984 | S. cerevisiae deletion strains, locus YNL307C, strain MCK1, stronger effect = lower value 0.969 | S. cerevisiae deletion strains, locus YNL322C, strain KRE1 (second series), stronger effect = lower value 0.966 | S. cerevisiae deletion strains, locus YNL322C, strain KRE1, stronger effect = lower value 0.998 | S. cerevisiae deletion strains, locus YNR049C, strain mso1, stronger effect = lower value 0.973 | S. cerevisiae deletion strains, locus YNR052C, strain pop2, stronger effect = lower value 0.986 | S. cerevisiae deletion strains, locus YOL006C, strain TOP1, stronger effect = lower value 0.965 | S. cerevisiae deletion strains, locus YOL012C, strain htz1 0.92 | S. cerevisiae deletion strains, locus YOL147C, strain pex11, stronger effect = lower value 0.985 | S. cerevisiae deletion strains, locus YOR001W, strain rrp6, stronger effect = lower value 1.04 | S. cerevisiae deletion strains, locus YOR061W, strain CKA2, stronger effect = lower value 0.99 | S. cerevisiae deletion strains, locus YOR069W, strain VPS5, stronger effect = lower value 0.986 | S. cerevisiae deletion strains, locus YOR070C, strain gyp1, stronger effect = lower value 0.985 | S. cerevisiae deletion strains, locus YOR080W, strain dia2, stronger effect = lower value 0.97 | S. cerevisiae deletion strains, locus YOR083W, strain WHI5, stronger effect = lower value 0.965 | S. cerevisiae deletion strains, locus YOR106W, strain vam3, stronger effect = lower value 0.951 | S. cerevisiae deletion strains, locus YOR136W, strain idh2, stronger effect = lower value 0.979 | S. cerevisiae deletion strains, locus YOR144C, strain elg1, stronger effect = lower value 0.984 | S. cerevisiae deletion strains, locus YOR184W, strain ser1, stronger effect = lower value 0.96 | S. cerevisiae deletion strains, locus YOR231W, strain MKK1, stronger effect = lower value 0.98 | S. cerevisiae deletion strains, locus YOR265W, strain rbl2, stronger effect = lower value 0.986 | S. cerevisiae deletion strains, locus YOR270C, strain vph1, stronger effect = lower value 0.995 | S. cerevisiae deletion strains, locus YOR290C, strain snf2, stronger effect = lower value 0.966 | S. cerevisiae deletion strains, locus YOR316C, strain cot1, stronger effect = lower value 0.975 | S. cerevisiae deletion strains, locus YPL051W, strain arl3, stronger effect = lower value 0.987 | S. cerevisiae deletion strains, locus YPL055C, strain LGE1, stronger effect = lower value 0.992 | S. cerevisiae deletion strains, locus YPL078C, strain atp4, stronger effect = lower value 0.958 | S. cerevisiae deletion strains, locus YPL106C, strain sse1, stronger effect = lower value 0.94 | S. cerevisiae deletion strains, locus YPL240C, strain hsp82, stronger effect = lower value 0.996 | S. cerevisiae deletion strains, locus YPL241C, strain CIN2, stronger effect = lower value 0.996 | S. cerevisiae deletion strains, locus YPL256C, strain CLN2, stronger effect = lower value 0.959 | S. cerevisiae deletion strains, locus YPR119W, strain clb2, stronger effect = lower value 0.983 | S. cerevisiae deletion strains, locus YPR141C, strain kar3, stronger effect = lower value 0.967 | S. cerevisiae deletion strains, locus YPR163C, strain tif3, stronger effect = lower value 0.973 | S. cerevisiae deletion strains, locus YPR167C, strain met16, stronger effect = lower value 0.978 | S. cerevisiae deletion strains, strain wtn01, stronger effect = lower value 0.964 | S. cerevisiae strains, strain wild type, stronger effect = lower value 0.992
